A selection: hits, their analogues and other compounds. The true share with any hit is near 19%.
TDP1 cell noCPT = qHTS for Inhibitors of human tyrosyl-DNA phosphodiesterase 1 (TDP1): qHTS in cells in absence of CPT; DT40 Tdp1-/- hTDP1 cells, no CPT, ATP luminescence, 48 h; Potency, µM (doses to about 46.2 µM), without a hit: at the top dose activity change, negative = growth inhibition, hits mostly inhibitors; 420,000 tested, 15% active; AID 686978, 2013; further: potency means the concentration at half of the fitted maximal effect; nearly all actives have a fitted effect of over 55% in size
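Growth of hTDP1-complemented DT40 Tdp1-knockout cells is measured by ATP luminescence after at least 48 hr compound exposure at 37 °C, with DMSO substituting for the 20 nM CPT used in the parallel screen.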
HT1080 IDH1KD tx = toxicity to HT-1080 IDH1 knockdown cells (counter line). Potency, µM (top dose mostly 46.1 µM), for the others: at the top dose activity, negative = toxicity, hits mostly cytotoxic. HT-1080 IDH1 knockdown viability, ATP luminescence, 48 h. 360,000 tested, 2% active;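 further: potency means the concentration at half of the fitted maximal effect; 0% = DMSO wells and -100% = cell-free medium wells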
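Knockdown cells (IDH1KD HT-1080) received compounds 2 h after plating at 750 cells/well and were kept 48 h at 37 °C in 5% FBS RPMI. A CellTiter-Glo luminescence read gave % activity for curve fitting.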
IL-1B inflam inh = blocks inflammasome-driven IL-1 beta release. THP-1 LPS/ATP IL-1B secretion, AlphaLISA, 16 h; stronger effect = lower value. activity change, % at 57.5 µM. 360,000 tested, 4.7% active; in the data active means activity change below about -50%; inconclusive means mostly about -30% to -49%
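Secreted IL-1B measured by AlphaLISA bead assay after 16 h compound exposure of THP-1 cells; compounds (final up to 57.5 uM) added 1 h before LPS (250 ng/mL) and ATP (1.25 mM) stimulation; lower signal means less secretion.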
TDP1 cell CPT = growth inhibition of DT40 Tdp1-/-;hTDP1 cells with camptothecin (screen for TDP1 inhibitors); chicken DT40 Tdp1-/-;hTDP1 cells + 20 nM CPT, ATP luminescence, 48 h; Potency, µM (series often up to 46.2 µM), for inactives: at the highest dose activity change, negative = growth inhibition, actives largely listed as inhibitors; 420,000 tested, 12% active; AID 686979; further: potency means the concentration at half of the fitted maximal effect; nearly all actives have a fitted effect of over 55% in size
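Cell growth measured by CellTiter-Glo luminescence after a minimum 48 h, 37 C compound exposure with 20 nM CPT in Tdp1-knockout DT40 cells stably expressing hTDP1, seeded 400/well; qHTS titration format.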
HT1080NT lethal = kills 2HG-producing HT-1080-NT fibrosarcoma cells. HT-1080-NT fibrosarcoma viability, CellTiter-Glo ATP luminescence, 48 h. 360,000 tested, 1.6% active. Potency, µM (doses to about 46.1 µM), inactives show top-dose activity, negative = less viability, hits mostly cytotoxic;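 further: NT is the 2HG producing partner of a matched IDH1 knockdown line; potency means the concentration at half of the fitted maximal effect; 0% = DMSO-treated cells and -100% = media-only wells without cells; nearly all actives have a fitted effect of over 55% in size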
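Toxicity toward the 2HG-producing NT line was scored as %Activity, normalised to DMSO and no-cell wells, from CellTiter-Glo luminescence after 48 hours' treatment.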
Active calls of the source: *; [ ] = dose if it differs, or a comment. Unless noted, the call rests on the fitted dose curve; in most records, active means well fitted curve in the direction sought with a large enough effect; inconclusive means small, poorly fitted or top-dose-only effect, or another doubt; inactive means no such curve, though single readings can be large; an effect the other way counts as inactive or inconclusive. Unless noted, on the % scale 0 is the no-effect control and ±100 the full control effect.

Results for C=CCN1C(=O)C(Cc2ccc(F)cc2)S/C1=N/N=C/c1cccs1 (stereo unspecified) ?
TDP1 cell noCPT: 29µM*; HT1080 IDH1KD tx: -2%[9.24 µM]; IL-1B inflam inh: -14; TDP1 cell CPT: -35%; HT1080NT lethal: 2%

Results for O=C(Cc1ccsc1)Nc1ccc2c(c1)OCO2 ?
TDP1 cell noCPT: -22%; HT1080 IDH1KD tx: -2%; IL-1B inflam inh: -18; TDP1 cell CPT: -4%; HT1080NT lethal: 0%

What do the screens show for `CCOC(=O)c1cccc(NC(=O)c2cccs2)c1`?
TDP1 cell noCPT: 15µM*; HT1080 IDH1KD tx: 4%; IL-1B inflam inh: -21; TDP1 cell CPT: 23µM*; HT1080NT lethal: 3%

How did Cc1ccc(-c2nc(CS(=O)CC(=O)N3CCN(c4ccc(F)cc4)CC3)c(C)o2)cc1 (stereo unspecified) do in these assays?
TDP1 cell noCPT: 15µM*; HT1080 IDH1KD tx: 0%; IL-1B inflam inh: -27; TDP1 cell CPT: inconclusive; HT1080NT lethal: -15%

Results for COc1ccc(Nc2nc(NCc3ccco3)nc(N/N=C/c3ccc(O)cc3)n2)cc1 ?
TDP1 cell noCPT: inconclusive; HT1080 IDH1KD tx: 12%; IL-1B inflam inh: -69*; TDP1 cell CPT: inconclusive; HT1080NT lethal: 2%

What do the screens show for `N[C@H](C(=O)O)c1ccc(O)cc1`?
TDP1 cell noCPT: -9%; TDP1 cell CPT: 0%

Results for O=C(/C=C/c1ccccc1)CC(=O)c1ccccc1O ?
TDP1 cell noCPT: 18µM*; HT1080 IDH1KD tx: 6%; IL-1B inflam inh: -15; TDP1 cell CPT: inconclusive; HT1080NT lethal: -17%

What do the screens show for `Cc1ccc(S(=O)(=O)c2nc(-c3ccccc3F)oc2NCc2ccccc2)cc1`?
TDP1 cell noCPT: 21µM*; TDP1 cell CPT: inconclusive

Results for CCC(C)N(CCNC(=O)CC1Oc2ccccc2NC1=O)C1CCCCC1 (stereo unspecified) ?
TDP1 cell noCPT: -19%; HT1080 IDH1KD tx: 1%; IL-1B inflam inh: 0; TDP1 cell CPT: 0%; HT1080NT lethal: -10%

Results for CC(=O)Nc1ccc(S(=O)(=O)N2CCC(C(=O)NCCC(=O)NCc3ccccc3)CC2)cc1 ?
TDP1 cell noCPT: 29%; HT1080 IDH1KD tx: 10%; IL-1B inflam inh: 4; TDP1 cell CPT: -28%; HT1080NT lethal: 5%

What do the screens show for `CCO[C@@H]1OC(C(=O)NCc2ccccc2)=C[C@H](c2ccc(Br)cc2)[C@H]1CCCO`?
TDP1 cell noCPT: inconclusive; HT1080 IDH1KD tx: 1%; IL-1B inflam inh: 0; TDP1 cell CPT: 23µM*; HT1080NT lethal: 0%

Results for CC(C)OC(=O)C(C)Nc1ccc(F)c(Cl)c1 (stereo unspecified) ?
TDP1 cell noCPT: 6%; HT1080 IDH1KD tx: 6%; IL-1B inflam inh: -9; TDP1 cell CPT: 12%; HT1080NT lethal: 12%

What do the screens show for `COc1cccc(CN2C(=O)N(c3ccc(C)cc3)C(=O)C2CC(=O)Nc2cc(OC)cc(OC)c2)c1` (stereo unspecified)?
TDP1 cell noCPT: 7.3µM*; TDP1 cell CPT: 13µM*

Results for CCC(CC)CN1C(Nc2ccccc2)=NC[C@@H]1C ?
TDP1 cell noCPT: inconclusive; HT1080 IDH1KD tx: 10%; IL-1B inflam inh: -5; TDP1 cell CPT: inconclusive; HT1080NT lethal: 14%

Results for CC(=O)N1c2ccc(S(=O)(=O)N3CCC(C(=O)Nc4ccc(C)cn4)CC3)cc2CC1C (stereo unspecified) ?
TDP1 cell noCPT: inconclusive; HT1080 IDH1KD tx: -9%; IL-1B inflam inh: -19; TDP1 cell CPT: inconclusive; HT1080NT lethal: -5%

Results for CCn1c(=O)c2cc(C(=O)N(CCN(C)C)Cc3ccccc3)sc2c2ccccc21 ?
TDP1 cell noCPT: 21µM*; TDP1 cell CPT: -26%

How did O=C(CSc1nnc(C23CC4CC(CC(C4)C2)C3)o1)Nc1ccc(N2CCOCC2)c(Cl)c1 do in these assays?
TDP1 cell noCPT: 18µM*; HT1080 IDH1KD tx: inconclusive; IL-1B inflam inh: 18; TDP1 cell CPT: inconclusive; HT1080NT lethal: 15%

How did CCOC(=O)C1=C(C)Nc2[nH]c(=O)[nH]c(=O)c2C1c1cccs1 (stereo unspecified) do in these assays?
TDP1 cell noCPT: -2%; HT1080 IDH1KD tx: 4%; IL-1B inflam inh: 15; TDP1 cell CPT: 8%; HT1080NT lethal: 0%

How did Cc1c(C(=O)N2CCN(c3ccc(C(F)(F)F)cn3)CC2)oc2ccccc12 do in these assays?
TDP1 cell noCPT: 18µM*; HT1080 IDH1KD tx: -5%; IL-1B inflam inh: 26; TDP1 cell CPT: 23µM*; HT1080NT lethal: 0%

What do the screens show for `OCCNCc1cc(Br)ccc1OCc1ccc(F)cc1`?
TDP1 cell noCPT: inconclusive; HT1080 IDH1KD tx: -5%; IL-1B inflam inh: -81*; TDP1 cell CPT: inconclusive; HT1080NT lethal: -2%

How did O=C(CN1CCN(C(=O)CNC(=O)c2ccc(N3CCCC3=O)cc2)CC1)Nc1cccc(F)c1 do in these assays?
TDP1 cell noCPT: -4%; HT1080 IDH1KD tx: 1%; IL-1B inflam inh: -13; TDP1 cell CPT: 1%; HT1080NT lethal: 3%

How did COc1ccc(-c2cccc3c2OC(CNC(=O)c2ccccc2-n2cccn2)C3)nn1 (stereo unspecified) do in these assays?
TDP1 cell noCPT: inconclusive; TDP1 cell CPT: -15%[9.04 µM]

What do the screens show for `COc1ccc(NC(=O)Nc2ccc(Br)c(C)c2)cc1`?
TDP1 cell noCPT: -7%; HT1080 IDH1KD tx: 21%; IL-1B inflam inh: -7; TDP1 cell CPT: 1%; HT1080NT lethal: 30%

What do the screens show for `CC(CNC(=O)Cn1ncc2c3ccccc3n(Cc3cccc(Cl)c3)c2c1=O)c1ccccc1` (stereo unspecified)?
TDP1 cell noCPT: inconclusive; TDP1 cell CPT: 18µM*

What do the screens show for `O=C(CCCN1C(=O)/C(=C/c2cccc(Br)c2)SC1=S)Nc1ccccn1`?
TDP1 cell noCPT: inconclusive; HT1080 IDH1KD tx: 7%; IL-1B inflam inh: inconclusive; TDP1 cell CPT: inconclusive; HT1080NT lethal: 0%

Screens deposited in PubChem by National Center for Advancing Translational Sciences (NCATS).
